Measurements reported in PubChem BioAssay AID1159580 (chemical genetic matrix, 2015).
The whole screen tested about 5,500 compounds, of which about 2,000 (36%) were called active. Not shown: some 18% with an inconclusive outcome. No stated cut-off is given here; in the data, active means normalized growth mostly below about 0.91 (no sharp cut-off); inconclusive means no clear call, values can overlap the other calls; inactive means mostly above about 0.92. This is one part of the list.

Assay: chemical genetic growth profiling, strain panel (AID 1159580);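 further: tested at 20 µM; growth read once vehicle control cultures reached saturation at 30 °C; 1 = growth at the plate median or of vehicle wells; lower values mean less growth of the strain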
Settings: growth OD

Measured: normalized growth

CC(C)CC1NC(=O)NC1=O (stereo not drawn)
inactive: S. cerevisiae deletion strains, locus YAL013W, strain DEP1, active compounds read low 1.02 | S. cerevisiae deletion strains, locus YBR229C, strain ROT2, active compounds read low 1.01 | S. cerevisiae deletion strains, locus YDL101C, strain DUN1, active compounds read low 1 | S. cerevisiae deletion strains, locus YDL134C, strain PPH21, active compounds read low 1.05 | S. cerevisiae deletion strains, locus YDR150W, strain NUM1, active compounds read low 1.01 | S. cerevisiae deletion strains, locus YEL061C, strain CIN8, active compounds read low 1.02 | S. cerevisiae deletion strains, locus YGR078C, strain PAC10, active compounds read low 1.01 | S. cerevisiae deletion strains, locus YGR229C, strain SMI1, active compounds read low 1.01 | S. cerevisiae deletion strains, locus YHR030C, strain SLT2, active compounds read low 1.04 | S. cerevisiae deletion strains, locus YHR087W, strain rtc3, active compounds read low 1.02 | S. cerevisiae deletion strains, locus YJR043C, strain POL32, active compounds read low 1.01 | S. cerevisiae deletion strains, locus YJR075W, strain HOC1, active compounds read low 1.02 | S. cerevisiae deletion strains, locus YLR039C, strain RIC1, active compounds read low 1 | S. cerevisiae deletion strains, locus YLR058C, strain SHM2 (second series), active compounds read low 0.998 | S. cerevisiae deletion strains, locus YLR085C, strain ARP6, active compounds read low 1.07 | S. cerevisiae deletion strains, locus YLR262C, strain YPT6, active compounds read low 1 | S. cerevisiae deletion strains, locus YML094W, strain GIM5, active compounds read low 1.03 | S. cerevisiae deletion strains, locus YMR219W, strain ESC1, active compounds read low 1.01 | S. cerevisiae deletion strains, locus YMR263W, strain SAP30, active compounds read low 1.01 | S. cerevisiae deletion strains, locus YMR307W, strain GAS1, active compounds read low 1.02 | S. cerevisiae deletion strains, locus YNL153C, strain GIM3, active compounds read low 1.01 | S. cerevisiae deletion strains, locus YNL298W, strain CLA4 (second series), active compounds read low 0.984 | S. cerevisiae deletion strains, locus YNL322C, strain KRE1, active compounds read low 1.02 | S. cerevisiae deletion strains, locus YNR030W, strain Alg12, active compounds read low 1.02 | S. cerevisiae deletion strains, locus YPL055C, strain LGE1, active compounds read low 1.07 | S. cerevisiae deletion strains, locus YPL241C, strain CIN2, active compounds read low 1.02 | S. cerevisiae deletion strains, locus YPR135W, strain CTF4, active compounds read low 1.13 | S. cerevisiae strains, strain wild type, active compounds read low 1.02
